Our source for the activation values is PubChem BioAssay AID1508602 (The Scripps Research Institute Molecular Screening Center, 2020).

The structures appear in SMILES notation. Where “and” joins values, the source holds several entries; their conditions need not be identical. Equal values may be shown once. Hit rate of the full screen: of about 650,000 compounds, about 6,800 (1%) were called active. Rule as the data show it: active = activation above about 4.9%; inactive = the rest. The list comes from a sample in which actives are over-represented; it also holds similar structures and randomly drawn compounds. Where a structure was tested more than once in an assay, its records may differ in their call.

G-protein coupled receptor 151 (Homo sapiens), sequence (Q8TDV0 whole entry, looked up): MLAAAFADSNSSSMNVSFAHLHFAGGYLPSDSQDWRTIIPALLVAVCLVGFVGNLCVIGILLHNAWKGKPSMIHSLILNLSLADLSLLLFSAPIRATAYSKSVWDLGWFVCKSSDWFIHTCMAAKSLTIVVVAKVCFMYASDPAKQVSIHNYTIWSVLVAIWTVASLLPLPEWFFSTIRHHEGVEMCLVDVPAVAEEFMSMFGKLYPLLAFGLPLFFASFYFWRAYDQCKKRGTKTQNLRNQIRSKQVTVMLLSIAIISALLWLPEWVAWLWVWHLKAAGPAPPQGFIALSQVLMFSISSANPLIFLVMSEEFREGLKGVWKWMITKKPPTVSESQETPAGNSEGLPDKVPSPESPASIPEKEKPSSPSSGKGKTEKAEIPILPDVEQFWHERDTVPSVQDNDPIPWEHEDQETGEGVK

The test has as its target G-protein coupled receptor 151 (Homo sapiens) (UniProt Q8TDV0). The test can be described thus: activates the human receptor GPR151, primary screen, cell-based, PathHunter beta-arrestin, luminescence (AID 1508602).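 Also: 0% = median of compound wells and 100% = cells with positive control.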 The conditions noted are these: PathHunter beta-arrestin GPR151 cells, at 11.2 µM, stronger effect = higher value.
With `CCN(CC)C(=O)C1CCCN(c2cc(NCCN(C(C)C)C(C)C)nc(N)n2)C1` (configuration not stated), the activation is 4.23% (inactive).

For the compound `CCc1nn(CCCN2CCN(c3cccc(Cl)c3)CC2)c(=O)n1CCOc1ccccc1`, the activation is 5.41% (active) and -0.0264% (inactive) and -0.848% (inactive).

As for `Cc1ccc(C(=O)Nc2ccc(O)c(-c3nc4ccccc4o3)c2)cc1`, the activation was 1.96% (inactive).

With `CN(Cc1ccno1)C(=O)CC1C(=O)NCCN1Cc1ccoc1` (configuration not stated), the activation is 1.36% (inactive).

Turning to `C=CCn1c2ccccc2c2nnc(SCc3[nH]c(=O)[nH]c3C(=O)CCCCC(=O)OCC)nc21`, the activation was 9.28% (active).

As for `O=[N+]([O-])c1ccc(Oc2ccc(Cl)c3cccnc23)c(Cl)c1`, the activation was 0.725% (inactive).

Take `CCn1cc(CNC(=S)Nc2cc(OC)ccc2OC)cn1`: the activation is -1.23% (inactive).

Turning to `CC(=O)c1cccc(-c2nc(NCCOc3ccccc3)c3ncn(-c4ccccc4)c3n2)c1`, the activation is 0.401% (inactive).

Consider `OCCC1CN(Cc2cccc(F)c2)CCN1C1CCCC1` (configuration not stated), for which the activation is 1% (inactive).

In the case of `Cc1cc2c(cc1S(=O)(=O)CCC(=O)Nc1ccccc1Cl)OCC(=O)N2`, the activation is 12% (active).

For the compound `CCOc1ccc(-c2ccc(SCC(=O)Nc3cc(C)on3)nn2)cc1`, the activation was 1.58% (inactive).

As for `O=C1CC(Cc2ccccc2)C(=O)N1c1ccc(Cl)cc1` (configuration not stated), the activation was 0.299% (inactive).

With `CN(CC(=O)Nc1cccc2c1CCCC2)S(=O)(=O)c1ccc(Cl)cc1`, the activation was 5.67% (active).

On to `O=C(Nc1ccc(N2CCOCC2)cc1)c1ccc2nc(Nc3ccncc3)sc2c1`, for which the activation was 0.271% (inactive).

As for `O=C(Nc1ccccc1)c1ccc2nc(Br)sc2c1`, the activation is -4.09% (inactive).

On to `COc1ccc(C2(C(=O)Nc3ccc(C(=O)NCc4ccccc4)cc3)CCOCC2)cc1`, for which the activation was 0.34% (inactive).

`O=C(Cn1cnc2c(cnn2-c2ccc(F)cc2)c1=O)NCCc1ccccc1`: the activation is 0.508% (inactive).

`COc1ccc(N2CCN(c3nc(Nc4ccc(C)c(Cl)c4)nc(N4CCCC4)n3)CC2)cc1`: the activation was -0.777% (inactive).

On to `COc1ccc(C(=O)COC(=O)C(Cc2ccccc2)NC(=O)c2ccco2)cc1` (configuration not stated), for which the activation is 6.4% (active).

Regarding `COc1ccc(OC)c(NC(=O)Cn2c(=O)n(Cc3ccccc3)c(=O)c3ccccc32)c1`, the activation is -0.558% (inactive).

As for `FC(F)(F)c1cccc(CNc2nc(Nc3ccc(N4CCOCC4)cc3)nc3c2ncn3-c2ccsc2)c1`, the activation is 0.773% (inactive).

With `CCc1cc2cc(OC)ccc2nc1SCC(=O)Nc1nccs1`, the activation was 0.182% (inactive).

`COC(=O)NCCOc1ccc(C(C)(C)C)cc1`: the activation is 0.726% (inactive).

Regarding `CCc1cc(C(=O)N2CCCCC2C)cs1` (configuration not stated), the activation was 1.3% (inactive).

Consider `CCOC(=O)c1c(-c2ccc(OC)cc2)oc2ccc(OC(=O)c3ccccc3OC)cc12`, for which the activation is -0.167% (inactive).

Consider `COc1ccccc1NC(=O)Nc1ccnn1C1CCN(C(=O)CCc2ccccc2)CC1`, for which the activation was 0.323% (inactive).

Turning to `CCOC(=O)C1=CN(C)C=C(C(=O)OCC)C1c1ccc(OC)c(Br)c1`, the activation was -0.344% (inactive).

Regarding `CCN(CC)C(=O)Cn1cnc2sc(C(=O)NCc3ccc(Cl)cc3)c(C)c2c1=O`, the activation is 0.437% (inactive).

As to `CCOC(=O)CNC(=O)/C(=C\c1ccc2c(c1)OCO2)NC(=O)c1ccccc1OC`, the activation was 2.88% (inactive).

For the compound `COc1cccc(NC(=O)CN(C)S(=O)(=O)c2ccc3c(c2)SCC(=O)N3)c1`, the activation was 5.58% (active).

`COc1c(Cl)ccc(Cl)c1C(=O)Nc1cc(C)cc(C)c1`: the activation is 0.289% (inactive).

Regarding `COC(=O)c1ccc(Nc2nc3c(s2)CCc2ccccc2-3)cc1`, the activation is 1.88% (inactive).

Turning to `Cc1nc(N2CCCC2C(=O)N2CC3CCC2C3)nc2ccccc12` (configuration not stated), the activation was 0.0962% (inactive).

Consider `Cc1sc(NC(=O)CN(C(=O)c2cccc(F)c2)C2CCCC2)c(C(N)=O)c1C`, for which the activation is 0.439% (inactive).

Consider `N#Cc1cccc(S(=O)(=O)Nc2cccc(Br)c2)c1`, for which the activation was 0.99% (inactive).

As for `O=C(Cc1cccs1)NCCC1=CCCCC1`, the activation was 9.81% (active).

Consider `CCCCc1ccc(N=Cc2nc(-c3cccc4ccccc34)oc2O)cc1`, for which the activation is 7.67% (active).

On to `CNC(=O)C(=O)Nc1cc(OC)ccc1OC`, for which the activation was -0.733% (inactive).

As to `COc1ccc(-c2c(C)nn3c(NCCN(C)C)cc(C)nc23)cc1`, the activation is 0.306% (inactive).

`C[C@H]1Cc2c(COc3ccccc3)nc3c(c2CO1)CN(C(=O)Nc1cccc(C#N)c1)CC3`: the activation is -0.449% (inactive).

As for `CCOc1cc(C#N)ccc1OCC(=O)NCc1ccc2c(c1)OCO2`, the activation is -0.667% (inactive).

As to `COC(=O)C1=CN(Cc2ccc(OC)cc2)C=C(C(=O)OC)C1c1ccc(O)c(OC)c1`, the activation was 1.75% (inactive).

Take `O=C(NCCc1ccsc1)c1ccccc1Cl`: the activation was -3.26% (inactive).

Turning to `C/C(=N/NC(=O)c1ccccc1)c1ccc(F)cc1`, the activation is -1.24% (inactive).

`Cc1cc(C)c2c(=O)[nH]c(SCC(=O)c3ccc(F)cc3)nc2n1`: the activation is 3.2% (inactive).

With `Cc1nc(NC(=O)C23CCC(C)(C(=O)O2)C3(C)C)sc1C` (configuration not stated), the activation was -1.28% (inactive).

In the case of `Cc1ccc(S(=O)(=O)NCc2csc(-c3ccccc3)n2)cc1`, the activation was 4.76% (inactive).

With `CC1(c2ccccc2NC(=O)c2ccc([N+](=O)[O-])cc2)CC1`, the activation was 6.15% (active).

Regarding `COc1cccc(/C=C(\C#N)c2nc3ccc(C)cc3[nH]2)c1OC`, the activation is 13.2% (active).

For `Cc1ccc(C(=O)Nc2ccc(N(C)C)cc2)cc1C`, the activation is -2.22% (inactive).

As for `COc1ccccc1N(CC(=O)Nc1ccc(F)c(Cl)c1)S(=O)(=O)c1ccccc1`, the activation was 2.46% (inactive).

With `CC1=C(C(=O)Nc2cccc(F)c2)C(c2ccccn2)C2=C(CCCC2=O)N1` (configuration not stated), the activation is 4.99% (active).

In the case of `Cc1cncc2cccc(N3CCN(C(=O)C(N)c4ccc(Br)cc4)CC3)c12` (configuration not stated), the activation is 1.97% (inactive).

Take `Cc1ccc(N2C(=O)CC(N3CCN(C(c4ccccc4)c4ccccc4)CC3)C2=O)c(Br)c1` (configuration not stated): the activation was -0.0796% (inactive).

As to `c1ccc(CNc2nc(Nc3ccc(N4CCOCC4)cc3)nc3c2ncn3-c2ccccc2)cc1`, the activation is 1.12% (inactive).

As to `COCCNc1nc2nonc2nc1N(C)Cc1ccc(C)cc1`, the activation was -1.03% (inactive).

As for `CC1CCCC(C)N1C(=O)COC(=O)c1ccc(Cl)cc1N` (configuration not stated), the activation is -1.01% (inactive).

Take `CN1NC2(CCCCC2)N(c2ccccc2)C1=S`: the activation is 0.403% (inactive).

As for `N#Cc1ccc(N2CCN(CCCNC(=O)Nc3ccccc3)CC2)cc1`, the activation was 5.03% (active).

Turning to `CC(=O)N(C)c1ccc(N=Cc2ccc3ccccc3c2)cc1`, the activation was -0.522% (inactive).

For the compound `CC(C)C(=O)NC(=S)Nc1ccccc1F`, the activation is 6.35% (active).

For `COc1ccc(C(C)(C)C)cc1NC(=O)c1ccc2c(c1)NC(=O)C(C)S2` (configuration not stated), the activation was -1.1% (inactive).

Turning to `Cc1cc(N2CCOCC2)ccc1C=C1C(=O)c2ccccc2C1=O`, the activation was 5.28% (active).

As for `CC(C)NCCOCCOc1ccc(I)cc1`, the activation is 0.568% (inactive).

In the case of `CO[C@@H]1COC(=O)[C@@H](C)COC(=O)[C@H](C)NC(=O)C/C=C/[C@H]1C`, the activation is 1.97% (inactive) and 5.04% (active).

Take `Cc1ccc(CN2CCOCC2)c(C)c1`: the activation was 0.704% (inactive).

Regarding `O=C(N/N=C/c1ccccc1O)c1cc(-c2ccc(Cl)cc2)n[nH]1`, the activation is -0.397% (inactive).

Regarding `Cn1c2ccccc2c2nnc(SCC(=O)Nc3ccc(Cl)cn3)nc21`, the activation is -1.79% (inactive).

As to `COc1ccc(OCCCC(=O)Nc2ccccc2)cc1`, the activation is -0.655% (inactive).

For `O=C(NCCc1ccc(N2CCCC2)cc1)c1ccc(F)cc1`, the activation was 0.277% (inactive).

Regarding `Cc1ccc(C2CC(c3cccs3)=NN2C(=O)CSc2nnc(CNC(=O)c3cccs3)n2Cc2ccccc2)cc1` (configuration not stated), the activation was -0.904% (inactive).

Consider `CCOC(=O)c1cc[n+](CC(=O)c2ccc(NC(=O)c3ccccc3)cc2)cc1`, for which the activation is -2.71% (inactive).

`O=C(C(Cc1ccccc1)N1C(=O)C2C3CCC(C3)C2C1=O)N1CCOCC1` (configuration not stated): the activation is 0.906% (inactive).

`Cc1ccc(/C=C2/C(=O)NC(=O)N(c3ccccc3)C2=O)cc1[N+](=O)[O-]`: the activation is 7.87% (active).

In the case of `O=C(CC1C(=O)NCCN1C(=O)c1ccc([N+](=O)[O-])cc1)Nc1cccc(Cl)c1` (configuration not stated), the activation was 7.94% (active).

Regarding `Cc1cnc(CN(C)C(=O)CC2(c3ccccc3C)CC(=O)N(CCN(C)C)C2=O)[nH]1` (configuration not stated), the activation was 1.18% (inactive).

With `c1ccc(N2CCN(c3ccccn3)CC2)nc1`, the activation is -0.177% (inactive).

For `CCC(C(=O)N1CCN(C)CC1)n1c(C)c2cnn(-c3ccccc3)c(=O)c2c1C` (configuration not stated), the activation was -1.42% (inactive).

Turning to `CCOc1ccc(CN2CCN(Cc3ccc(C)o3)C(CCO)C2)cc1CO` (configuration not stated), the activation was 1.78% (inactive).

Regarding `CC1(C)CC(=O)c2cc(C(=O)Nc3cccc(F)c3)c(=O)n(-c3ccccc3)c2C1`, the activation was 0.451% (inactive).

Turning to `CCCC(=O)NC(=S)Nc1ccc([N+](=O)[O-])cc1OC`, the activation is 0.167% (inactive).

`Cc1ccc(-n2[nH]c(C)c(C=Nc3ccc(N=Cc4c(C)[nH]n(-c5ccc(C)c(C)c5)c4=O)cc3)c2=O)cc1C`: the activation is 1.34% (inactive).

As to `O=C(O)COc1ccc(N2C(=O)C(=O)/C(=C(\O)c3ccccc3)C2c2ccc(Cl)cc2Cl)cc1` (configuration not stated), the activation was 6.19% (active).

For the compound `CCOC(=O)c1ccc(NC(=O)c2ncn(-c3ccccc3)n2)cc1`, the activation was 5.91% (active).

On to `O=C1c2cccnc2C(=O)N1CCc1ccc(S(=O)(=O)N2CCCc3ccccc32)cc1`, for which the activation was -2.73% (inactive).

In the case of `O=c1c2c([nH]c(=S)n1Cc1ccco1)-c1ccccc1CC21CCCCC1`, the activation was -0.102% (inactive).

On to `CCN(CC)S(=O)(=O)c1ccc(N2CCCC2)c(C(=O)O)c1`, for which the activation is 1.07% (inactive).

Take `CCN1CCN(C(=O)C(C)Oc2ccc(Cl)cc2Cl)CC1` (configuration not stated): the activation is -0.795% (inactive).

Take `COc1ccc(N2C(=O)C(=O)/C(=C(/O)c3ccccc3)C2c2ccc(Cl)cc2)cc1` (configuration not stated): the activation is -0.225% (inactive).

In the case of `COc1ccc([N+](=O)[O-])cc1/C=C1\C(=O)NC(=O)N(c2ccc(Br)cc2)C1=O`, the activation is 2.28% (inactive).

In the case of `CCC(=O)N(CCC(Cc1ccccc1)c1ccc2c(c1)OCO2)Cc1ccc(OC(C)C)cc1` (configuration not stated), the activation is 6.12% (active).

In the case of `Cc1ccc(S(=O)(=O)N2CC3CC3C2C(=O)Nc2ccc(F)cc2)cc1` (configuration not stated), the activation is 0.0458% (inactive).
